Source: PubChem BioAssay (Tox21)
Results filed as inconclusive are left out. The source made the active and inactive calls. Unless noted, the call rests on the fitted dose curve; in most records, active means well fitted curve in the direction sought with a large enough effect in the repeat runs; inconclusive means weak or mixed curves; inactive means no such curve, though single readings can be large; an effect the other way counts as inactive or inconclusive.

How the values were obtained:
[1] = qHTS assay to test for compound auto fluorescence at 535 nm (green) in HEK293 cells (AID 720680)
[2] = qHTS assay to test for compound auto fluorescence at 460 nm (blue) in HEK293 cell free culture (AID 720681)
Summary of the method: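 Blue fluorescence (Ex 405/Em 460 nm, triamterene-equivalent) was read immediately after pin transfer of compound or DMSO into medium (DMEM, 10% FBS) without cells.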

[3] = qHTS assay to test for compound auto fluorescence at 535 nm (green) in HEK293 cell free culture (AID 720682)
Summary of the method: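 Read-out: 485/535 nm fluorescence intensity, calibrated against fluorescein. Medium only (DMEM + 10% FBS, no cells); test compound or DMSO vehicle added by pintool before plate reading.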

[4] = qHTS assay to test for compound auto fluorescence at 590 nm (red) in HEK293 cell free culture (AID 720683)
Summary of the method: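 Red-channel autofluorescence of compounds in culture medium (DMEM, 10% FBS), no cells, measured at 540/590 nm. Rose Bengal sodium is the reference fluorophore for equivalence.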

[5] = qHTS assay to test for compound auto fluorescence at 590 nm (red) in HepG2 cell free culture (AID 720684)
Summary of the method: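 Plate contents were MEM with 10% FBS plus test compound or DMSO, no cells. Fluorescence was recorded with 540 nm excitation and 590 nm emission.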

[6] = qHTS assay to test for compound auto fluorescence at 460 nm (blue) in HepG2 cell free culture (AID 720685)
Summary of the method: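 Compound (23 nL) or DMSO pinned into cell-free MEM with 10% FBS; blue fluorescence read at 405/460 nm excitation/emission, expressed as auto-fluorescence equivalency to triamterene.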

[7] = qHTS assay to test for compound auto fluorescence at 535 nm (green) in HepG2 cell free culture (AID 720686)
[8] = qHTS assay to test for compound auto fluorescence at 460 nm (blue) in HepG2 cells (AID 720687)
Summary of the method: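 Blue-channel autofluorescence (Ex/Em 405/460 nm, triamterene-equivalent) was measured after 1 hr compound exposure at 37 C, 5% CO2. Cells were HepG2, plated overnight at 37 C in MEM plus 10% FBS.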

[9] = qHTS assay to identify small molecule antagonists of the glucocorticoid receptor (GR) signaling pathway - cell viability counter screen (AID 720693); further: nearly all actives have a fitted effect of over 55% in size
[10] = qHTS assay for identifying genotoxic compounds that show differential cytotoxicity against isogenic chicken DT40 cell lines with known DNA damage response pathways - wild type cell line (AID 743012); further: nearly all actives have a fitted effect of over 60% in size
Summary of the method: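 Quantitative HTS on parental DT40 cells: 40 h compound treatment at 37 C/5% CO2, with viability then determined by CellTiter-Glo luminescence. Values serve as the DNA repair-proficient reference for differential cytotoxicity.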

[11] = qHTS assay for identifying genotoxic compounds that show differential cytotoxicity against isogenic chicken DT40 cell lines with known DNA damage response pathways - Rev3 mutant cell line (AID 743014); further: nearly all actives have a fitted effect of over 55% in size
[12] = qHTS assay to identify small molecule antagonists of the androgen receptor (AR) signaling pathway - cell viability counter screen (AID 743033; further: nearly all actives have a fitted effect of over 45% in size)
[13] = qHTS assay to identify small molecule antagonists of the androgen receptor (AR) signaling pathway using the MDA cell line - cell viability counter screen (AID 743041; further: nearly all actives have a fitted effect of over 45% in size)
Summary of the method: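 R1881-driven MDA-kb2 AR-luc cells, 3,000/well, were dosed with library compounds for 16 h; cell health came from CellTiter-Fluor fluorescence in the reporter wells.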

[14] = biological target: Glucocorticoid receptor (Homo sapiens) (UniProt P04150); experiment: qHTS assay to identify small molecule agonists of the glucocorticoid receptor (GR) signaling pathway (AID 720691; active means well fitted activation curve with a large enough effect in the signal ratio in the repeat runs, not every such curve was filed as active; the % refers to the signal ratio)
Sequence of Glucocorticoid receptor (Homo sapiens) (P04150 whole entry, looked up): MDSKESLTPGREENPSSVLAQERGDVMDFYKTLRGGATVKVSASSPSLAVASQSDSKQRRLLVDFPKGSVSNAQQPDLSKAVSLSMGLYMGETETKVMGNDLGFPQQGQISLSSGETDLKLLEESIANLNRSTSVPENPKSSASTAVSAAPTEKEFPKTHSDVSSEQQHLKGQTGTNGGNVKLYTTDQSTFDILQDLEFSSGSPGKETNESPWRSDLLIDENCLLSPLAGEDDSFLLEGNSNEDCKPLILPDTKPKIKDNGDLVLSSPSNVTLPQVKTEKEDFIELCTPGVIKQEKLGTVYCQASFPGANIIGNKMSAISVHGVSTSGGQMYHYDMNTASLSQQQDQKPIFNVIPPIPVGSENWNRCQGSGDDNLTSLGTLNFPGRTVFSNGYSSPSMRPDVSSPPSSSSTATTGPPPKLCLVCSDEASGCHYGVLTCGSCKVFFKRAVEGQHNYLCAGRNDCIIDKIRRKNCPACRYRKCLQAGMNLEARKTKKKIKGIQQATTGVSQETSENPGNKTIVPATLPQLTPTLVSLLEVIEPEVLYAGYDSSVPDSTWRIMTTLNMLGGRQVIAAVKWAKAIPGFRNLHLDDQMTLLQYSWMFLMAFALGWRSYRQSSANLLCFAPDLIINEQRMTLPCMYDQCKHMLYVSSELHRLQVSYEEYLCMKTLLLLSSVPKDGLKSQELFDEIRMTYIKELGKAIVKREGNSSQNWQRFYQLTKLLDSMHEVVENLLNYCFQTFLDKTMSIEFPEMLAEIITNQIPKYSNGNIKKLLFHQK
Summary of the method: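 Beta-lactamase reporter activity, read as fluorescence intensity, was measured in GR-bla HeLa cells exposed to compounds for 18 h at 37 C and then loaded with LiveBLAzer B/G FRET substrate for 2 h at room temperature.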

[15] = biological target: Glucocorticoid receptor (Homo sapiens) (UniProt P04150); experiment: qHTS assay to identify small molecule antagonists of the glucocorticoid receptor (GR) signaling pathway (AID 720692; active means well fitted inhibition curve with a large enough effect in the signal ratio in the repeat runs, not every such curve was filed as active; the % refers to the signal ratio)
Summary of the method: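 Fluorescence from cleaved LiveBLAzer B/G FRET substrate reports GRE-driven beta-lactamase in HeLa cells; compounds are tested against 5 nM dexamethasone (final) over 18 h at 37 C, substrate incubation 2 h at room temperature.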

[16] = qHTS assay for identifying genotoxic compounds that show differential cytotoxicity against isogenic chicken DT40 cell lines with known DNA damage response pathways - Rad54/Ku70 mutant cell line (AID 743015); further: nearly all actives have a fitted effect of over 60% in size
[17] = biological target: Androgen receptor (Homo sapiens) (UniProt P10275); experiment: qHTS assay to identify small molecule antagonists of the androgen receptor (AR) signaling pathway (AID 743035; active means well fitted inhibition curve with a large enough effect in the signal ratio in the repeat runs, not every such curve was filed as active; the % refers to the signal ratio)
Sequence of Androgen receptor (Homo sapiens) (P10275 whole entry, looked up): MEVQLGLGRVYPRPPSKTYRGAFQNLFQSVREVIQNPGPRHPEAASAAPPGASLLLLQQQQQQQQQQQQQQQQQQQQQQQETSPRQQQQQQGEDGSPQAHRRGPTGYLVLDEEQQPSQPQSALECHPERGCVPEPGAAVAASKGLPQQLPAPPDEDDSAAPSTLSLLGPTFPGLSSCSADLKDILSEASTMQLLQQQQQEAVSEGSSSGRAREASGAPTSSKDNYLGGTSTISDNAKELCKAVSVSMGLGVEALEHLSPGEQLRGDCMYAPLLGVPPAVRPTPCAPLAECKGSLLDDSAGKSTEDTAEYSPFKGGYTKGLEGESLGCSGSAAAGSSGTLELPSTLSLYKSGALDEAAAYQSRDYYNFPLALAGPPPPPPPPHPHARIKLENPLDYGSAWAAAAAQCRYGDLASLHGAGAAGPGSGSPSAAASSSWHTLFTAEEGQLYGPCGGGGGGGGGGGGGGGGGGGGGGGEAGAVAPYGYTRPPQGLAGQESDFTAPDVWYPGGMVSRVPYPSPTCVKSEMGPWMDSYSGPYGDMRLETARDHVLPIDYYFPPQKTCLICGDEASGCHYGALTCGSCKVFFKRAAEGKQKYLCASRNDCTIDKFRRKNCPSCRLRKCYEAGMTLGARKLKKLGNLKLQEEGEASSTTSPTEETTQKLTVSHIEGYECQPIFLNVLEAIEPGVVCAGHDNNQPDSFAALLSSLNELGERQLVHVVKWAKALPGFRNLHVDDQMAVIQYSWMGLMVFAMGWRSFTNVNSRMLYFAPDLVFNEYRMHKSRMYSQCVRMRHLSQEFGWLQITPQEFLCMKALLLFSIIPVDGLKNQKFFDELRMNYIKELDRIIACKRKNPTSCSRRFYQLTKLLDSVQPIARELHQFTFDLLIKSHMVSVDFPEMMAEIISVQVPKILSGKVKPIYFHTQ
Summary of the method: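 Cell line: GeneBLAzer AR-UAS-bla GripTite (HEK293). Stimulus: R1881 added after compound. Exposure: 16 h, 37C, 5% CO2. Readout: LiveBLAzer B/G FRET fluorescence after 2 h at room temperature.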

[18] = biological target: Androgen receptor (Homo sapiens) (UniProt P10275); experiment: qHTS assay to identify small molecule agonists of the androgen receptor (AR) signaling pathway (AID 743036; active means well fitted activation curve with a large enough effect in the signal ratio in the repeat runs, with a control signal flat, not every such curve was filed as active; the % refers to the signal ratio)
Summary of the method: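 HEK293 cells stably carrying a UAS-driven beta-lactamase reporter (GeneBLAzer AR-UAS-bla-GripTite) were plated at 2,000 cells/well, rested 4 h at 37C, then exposed to compounds in DMSO for 16 h. LiveBLAzer B/G FRET substrate was added for 2 h at room temperature; fluorescence read.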

[19] = biological target: Androgen receptor (Homo sapiens) (UniProt P10275); experiment: qHTS assay to identify small molecule agonists of the androgen receptor (AR) signaling pathway using the MDA cell line (AID 743040; further: nearly all actives have a fitted effect of over 20% in size)
Summary of the method: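 After a 5 h incubation at 37C and 0% CO2, MDA-kb2 reporter cells were dosed with compounds in DMSO and kept 16 h under the same conditions. Luciferase activity was then read as luminescence with ONE-Glo.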

[20] = biological target: Androgen receptor (Homo sapiens) (UniProt P10275); experiment: qHTS assay to identify small molecule antagonists of the androgen receptor (AR) signaling pathway using the MDA cell line (AID 743042; further: nearly all actives have a fitted effect of over 55% in size)
Summary of the method: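 Antagonist mode: compounds plus R1881 agonist added to MDA-kb2 AR-luc cells, incubated 16 h at 37C. Luciferase reporter luminescence quantified, with multiplexed CellTiter-Fluor readout for cell viability.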
On the % scale 0 is the no-effect control and ±100 the full control effect.

CCOc1cccc(N)c1
inactive: outcome [1] | outcome [2] | outcome [3] | outcome [4] | outcome [5] | outcome [6] | outcome [7] | outcome [8] | outcome [9] | Potency [10] | Potency [11] | outcome [12] | Potency [13]

C=Cc1ccc(C(C)(C)C)cc1
inactive: outcome [1] | outcome [2] | outcome [3] | outcome [4] | outcome [5] | outcome [6] | outcome [7] | outcome [8] | Potency [10] | Potency [11] | outcome [12]

CO/N=C(/C(=O)N[C@@H]1C(=O)N2C(C(=O)[O-])=C(C[n+]3ccn4ncccc43)CS[C@H]12)c1nsc(N)n1
inactive: outcome [1] | outcome [2] | outcome [3] | outcome [4] | outcome [5] | outcome [6] | outcome [8] | Potency [14] | outcome [15] | outcome [9] | Potency [10] | Potency [11] | Potency [16] | outcome [12] | Potency [13]

C#CCN[C@@H]1CCc2ccccc21
inactive: outcome [1] | outcome [2] | outcome [3] | outcome [4] | outcome [5] | outcome [6] | outcome [7] | outcome [8] | outcome [9] | Potency [10] | Potency [11] | Potency [16] | outcome [17] | outcome [18] | Potency [19] | Potency [13] | outcome [20]

CCCCC1CCC(O)CC1 (stereo not drawn)
inactive: outcome [1] | outcome [2] | outcome [3] | outcome [4] | outcome [5] | outcome [6] | outcome [8] | Potency [14] | outcome [9] | Potency [10] | Potency [11] | outcome [12] | outcome [17] | outcome [18] | Potency [19] | Potency [13] | outcome [20]

C=C(C)[C@@H]1CC=C(C)CC1
inactive: outcome [1] | outcome [2] | outcome [3] | outcome [4] | outcome [5] | outcome [6] | outcome [7] | outcome [8] | outcome [12] | Potency [13]

NCc1ccc(S(N)(=O)=O)cc1
inactive: fluorescence, % of fluorescein [1] 0.0433% [at 18.6 µM] | fluorescence, % of fluorescent control [2] 0.104% [at 18.6 µM] | activity change [3] -0.0097% [at 18.6 µM] | fluorescence, % of fluorescent control [4] 0.469% [at 18.6 µM] | fluorescence, % of Rose Bengal [5] 0.496% [at 18.6 µM] | fluorescence, % of fluorescent control [6] 0.0628% [at 18.6 µM] | fluorescence, % of fluorescein control [7] 0.0245% [at 18.6 µM] | fluorescence, % of fluorescent control [8] 0.0103% [at 18.6 µM] | outcome [9] | Potency [10] | Potency [11] | Potency [16] | Potency [13]

CCCC(=O)Nc1ccc(OCC(O)CNC(C)C)c(C(C)=O)c1 (stereo not drawn)
inactive: fluorescence, % of fluorescein [1] -0.0845% [at 18.6 µM] | fluorescence, % of fluorescent control [2] 0.175% [at 18.6 µM] | activity change [3] -0.021% [at 18.6 µM] | fluorescence, % of fluorescent control [4] 0.214% [at 18.6 µM] | fluorescence, % of Rose Bengal [5] -0.252% [at 18.6 µM] | fluorescence, % of fluorescent control [6] -0.0068% [at 18.6 µM] | fluorescence, % of fluorescent control [8] 0.0344% [at 18.6 µM] | Potency [14] | outcome [15] | outcome [9] | Potency [10] | Potency [11] | outcome [12] | Potency [13]

CCCCSCCCC
inactive: outcome [1] | outcome [2] | outcome [3] | outcome [4] | outcome [5] | outcome [6] | outcome [8] | Potency [14] | outcome [15] | outcome [9] | Potency [10] | Potency [11] | outcome [12] | Potency [13]

COc1c2occc2c(OC)c2c(=O)cc(C)oc12
inactive: fluorescence, % of fluorescein [1] -0.0108% [at 18.6 µM] | fluorescence, % of fluorescent control [2] -0.0224% [at 18.6 µM] | activity change [3] 0.0751% [at 18.6 µM] | fluorescence, % of fluorescent control [4] -0.33% [at 18.6 µM] | fluorescence, % of Rose Bengal [5] -0.125% [at 18.6 µM] | fluorescence, % of fluorescent control [6] -0.0661% [at 18.6 µM] | fluorescence, % of fluorescent control [8] 0.0073% [at 18.6 µM] | Potency [14] | outcome [15] | Potency [10] | outcome [12] | Potency [13]

CCNC(=O)NCc1cccc(Cl)c1
inactive: outcome [1] | outcome [2] | outcome [3] | outcome [4] | outcome [5] | outcome [6] | outcome [7] | outcome [8] | outcome [9] | Potency [10] | Potency [11] | Potency [16] | outcome [12] | Potency [13]

OC[C@H]1O[C@@H](O[C@@H]2[C@@H](CO)O[C@](O)(CO)[C@H]2O)[C@H](O)[C@@H](O)[C@H]1O
inactive: outcome [1] | outcome [2] | outcome [3] | outcome [4] | outcome [5] | outcome [6] | outcome [8] | Potency [14] | outcome [15] | outcome [9] | Potency [10] | Potency [11] | Potency [16] | outcome [12] | outcome [18] | Potency [19] | Potency [13] | outcome [20]
